# According to PubChem BioAssay (EPA / NIEHS):
# Inconclusive results are not listed. Calls of active or inactive are those of the source. How the source made its calls: active means hit-call score of the fitted dose curve at least 0.9, where 1 is the maximum; inconclusive means response in the unintended direction; inactive means score below 0.9.
# Legend:
# [1] = target: human Adrenergic, Beta 3 Receptor (Adrb3), ADRB3 (gene 155) (UniProt P13945); test: NVS_GPCR_hAdrb3: NovaScreen (NVS) G Protein-Coupled Receptor Assay for human Adrenergic, Beta 3 Receptor (Adrb3) (AID 2283262)
# Sequence of human Adrenergic, Beta 3 Receptor (Adrb3), ADRB3 (gene 155) (P13945 whole entry, looked up): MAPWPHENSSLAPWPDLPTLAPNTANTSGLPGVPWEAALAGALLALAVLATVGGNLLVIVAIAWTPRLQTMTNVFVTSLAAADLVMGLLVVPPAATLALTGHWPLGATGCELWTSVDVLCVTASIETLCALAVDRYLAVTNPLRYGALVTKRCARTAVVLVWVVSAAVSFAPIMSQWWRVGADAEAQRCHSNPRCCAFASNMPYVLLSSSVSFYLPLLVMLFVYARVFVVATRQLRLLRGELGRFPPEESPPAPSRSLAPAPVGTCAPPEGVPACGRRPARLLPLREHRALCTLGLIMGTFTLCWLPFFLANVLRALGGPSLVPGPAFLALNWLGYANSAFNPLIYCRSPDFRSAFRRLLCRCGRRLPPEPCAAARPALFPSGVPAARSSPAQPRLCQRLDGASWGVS
# Outline: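 A cell-free filter binding assay read by scintillation counting, with displacement of a specific radioligand measured after 1 hour. The receptor source was SK-N-MC extracts (cells pretreated with isoproterenol and 8-bromo-cAMP). Compounds were first tested at 25 uM in duplicate and then in concentration series.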
# [2] = target: human Neurokinin, NK2 Receptor, TACR2 (gene 6865) (UniProt P21452); test: NVS_GPCR_hNK2: NovaScreen (NVS) G Protein-Coupled Receptor Assay for human Neurokinin, NK2 Receptor (AID 2283278);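 further: actives reduce bound radioligand signal relative to DMSO baseline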
# Sequence of human Neurokinin, NK2 Receptor, TACR2 (gene 6865) (P21452 whole entry, looked up): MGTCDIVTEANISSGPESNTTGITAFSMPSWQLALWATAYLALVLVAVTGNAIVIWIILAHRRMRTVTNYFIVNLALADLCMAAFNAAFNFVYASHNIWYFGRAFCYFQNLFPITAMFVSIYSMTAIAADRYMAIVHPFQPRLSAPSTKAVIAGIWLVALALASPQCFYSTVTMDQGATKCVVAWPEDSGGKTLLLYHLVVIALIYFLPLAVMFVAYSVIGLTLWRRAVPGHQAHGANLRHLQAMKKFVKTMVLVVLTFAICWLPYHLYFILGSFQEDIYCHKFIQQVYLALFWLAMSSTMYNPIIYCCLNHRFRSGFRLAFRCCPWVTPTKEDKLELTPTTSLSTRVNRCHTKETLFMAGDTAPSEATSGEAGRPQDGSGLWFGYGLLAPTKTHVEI
# Outline: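 Filter-based scintillation counting measured radioligand bound to receptor extracted from CHO cells, 4 hours after compound addition. Chemicals screened first at 25 uM in duplicate, with actives retested in concentration series relative to DMSO.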
# [3] = target: human Thromboxane A2 Receptor (TXA2), TBXA2R (gene 6915) (UniProt P21731); test: NVS_GPCR_hTXA2: NovaScreen (NVS) G Protein-Coupled Receptor Assay for human Thromboxane A2 Receptor (TXA2) (AID 2283282);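 further: actives reduce bound radioligand signal relative to DMSO baseline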
# Sequence of human Thromboxane A2 Receptor (TXA2), TBXA2R (gene 6915) (P21731 whole entry, looked up): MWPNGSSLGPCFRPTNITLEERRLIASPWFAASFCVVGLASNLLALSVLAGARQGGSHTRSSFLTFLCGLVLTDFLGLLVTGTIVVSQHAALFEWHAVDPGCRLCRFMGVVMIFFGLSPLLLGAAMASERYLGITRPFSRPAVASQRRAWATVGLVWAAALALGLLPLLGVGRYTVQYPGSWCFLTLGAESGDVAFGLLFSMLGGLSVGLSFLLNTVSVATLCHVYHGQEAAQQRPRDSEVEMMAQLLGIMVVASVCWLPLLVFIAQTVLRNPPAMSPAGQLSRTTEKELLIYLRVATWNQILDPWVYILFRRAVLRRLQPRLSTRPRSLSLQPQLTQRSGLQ
# Outline: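 Human platelet-derived receptor preparation incubated with test chemical and radiolabelled ligand for 1 hour, cell-free. Bound label was separated by filtration and counted; displacement relative to DMSO controls gave activity, screened at 25 uM, then titrated.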
# [4] = target: human Adenosine A2a Receptor (AdoRA2a), ADORA2A (gene 135) (UniProt P29274); test: NVS_GPCR_hAdoRA2a: NovaScreen (NVS) G Protein-Coupled Receptor Assay for human Adenosine A2a Receptor (AdoRA2a) (AID 2283256)
# Outline: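 Compounds screened in duplicate at 25 uM, with actives followed up in concentration series, for displacement of a radioligand from HEK293-derived receptor protein. Bound counts read by filter scintillation at 1.5 hours, DMSO as baseline.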
# [5] = target: human Adrenergic, Alpha 2c Receptor (Adra2C), ADRA2C (gene 152) (UniProt P18825); test: NVS_GPCR_hAdra2C: NovaScreen (NVS) G Protein-Coupled Receptor Assay for human Adrenergic, Alpha 2c Receptor (Adra2C) (AID 2283259)
# Sequence of human Adrenergic, Alpha 2c Receptor (Adra2C), ADRA2C (gene 152) (P18825 whole entry, looked up): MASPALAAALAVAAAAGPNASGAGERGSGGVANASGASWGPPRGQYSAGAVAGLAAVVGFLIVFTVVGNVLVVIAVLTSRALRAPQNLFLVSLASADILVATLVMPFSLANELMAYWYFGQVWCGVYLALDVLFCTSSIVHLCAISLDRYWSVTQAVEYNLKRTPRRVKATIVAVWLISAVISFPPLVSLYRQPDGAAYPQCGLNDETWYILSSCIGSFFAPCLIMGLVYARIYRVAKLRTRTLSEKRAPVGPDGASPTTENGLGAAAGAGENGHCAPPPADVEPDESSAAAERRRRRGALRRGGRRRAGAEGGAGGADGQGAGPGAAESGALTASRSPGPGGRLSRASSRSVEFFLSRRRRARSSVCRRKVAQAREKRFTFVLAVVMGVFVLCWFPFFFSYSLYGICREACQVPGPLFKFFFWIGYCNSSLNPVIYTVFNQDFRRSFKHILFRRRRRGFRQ
# Outline: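 Screened first in duplicate at 25 uM, with actives then run as concentration series. Membranes from Sf9 cells were exposed for 1 h, and displacement of radioligand was counted after filtration, using DMSO as baseline.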
# [6] = target: human Dopamine Receptor D2 (DRD2), DRD2 (gene 1813) (UniProt P14416); test: NVS_GPCR_hDRD2s: NovaScreen (NVS) G Protein-Coupled Receptor Assay for human Dopamine Receptor D2 (DRD2) (AID 2283266)
# Outline: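 Test compound (25 uM, duplicate in the primary screen; concentration series at follow-up) competed with radioligand for human DRD2 in CHO-derived membrane protein. Filter-based scintillation counting was done 1.5 hours after dosing, with loss of signal analysed against DMSO.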
# [7] = target: human Muscarinic, M4 Receptor, CHRM4 (gene 1132) (UniProt P08173); test: NVS_GPCR_hM4: NovaScreen (NVS) G Protein-Coupled Receptor Assay for human Muscarinic, M4 Receptor (AID 2283274)
# Sequence of human Muscarinic, M4 Receptor, CHRM4 (gene 1132) (P08173 whole entry, looked up): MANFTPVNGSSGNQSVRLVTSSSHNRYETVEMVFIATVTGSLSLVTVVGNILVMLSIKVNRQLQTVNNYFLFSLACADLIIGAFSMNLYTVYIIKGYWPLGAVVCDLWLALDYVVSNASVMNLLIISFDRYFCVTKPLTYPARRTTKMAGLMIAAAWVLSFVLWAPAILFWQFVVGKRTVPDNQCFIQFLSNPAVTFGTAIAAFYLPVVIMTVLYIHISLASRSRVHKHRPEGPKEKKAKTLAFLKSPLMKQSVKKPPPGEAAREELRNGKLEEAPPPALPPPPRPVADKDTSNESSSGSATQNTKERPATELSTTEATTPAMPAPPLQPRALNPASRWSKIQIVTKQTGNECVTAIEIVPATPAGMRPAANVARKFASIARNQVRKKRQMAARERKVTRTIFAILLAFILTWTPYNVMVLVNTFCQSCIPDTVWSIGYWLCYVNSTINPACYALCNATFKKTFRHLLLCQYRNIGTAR
# Outline: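 Filter-based scintillation counting of radioligand bound to CHO-expressed human M4 preparations after 1 h; loss of signal fitted versus DMSO. Initial duplicate testing at 25 uM, concentration-response follow-up for actives.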
# [8] = target: Muscarinic acetylcholine receptor M5 (Homo sapiens) (UniProt P08912); test: NVS_GPCR_hM5: NovaScreen (NVS) G Protein-Coupled Receptor Assay for human Muscarinic, M5 Receptor (AID 2283275)
# Sequence of Muscarinic acetylcholine receptor M5 (Homo sapiens) (P08912 whole entry, looked up): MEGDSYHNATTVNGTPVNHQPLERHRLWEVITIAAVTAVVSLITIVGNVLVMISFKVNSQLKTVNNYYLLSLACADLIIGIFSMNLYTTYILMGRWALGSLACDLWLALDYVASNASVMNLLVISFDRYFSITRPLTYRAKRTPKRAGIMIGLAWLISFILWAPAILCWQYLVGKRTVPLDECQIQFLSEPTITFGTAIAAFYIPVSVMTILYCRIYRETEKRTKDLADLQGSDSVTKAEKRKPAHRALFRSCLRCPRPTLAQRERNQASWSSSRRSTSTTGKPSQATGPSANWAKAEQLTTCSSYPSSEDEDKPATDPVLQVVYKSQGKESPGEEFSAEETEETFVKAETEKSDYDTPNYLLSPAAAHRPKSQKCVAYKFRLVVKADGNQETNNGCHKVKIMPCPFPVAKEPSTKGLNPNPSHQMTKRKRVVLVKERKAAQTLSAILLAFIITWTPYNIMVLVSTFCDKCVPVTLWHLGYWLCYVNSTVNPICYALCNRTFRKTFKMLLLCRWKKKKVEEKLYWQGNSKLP
# Outline: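 Chemicals passing a primary duplicate screen at 25 uM were run as singleton concentration series, maximum 50 uM. Displacement of a specific radioligand from CHO-extracted receptor was read by filter scintillation after 1 h, relative to DMSO.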
# [9] = target: human Opioid Receptor Delta 1 (Opiate D1), OPRD1 (gene 4985) (UniProt P41143); test: NVS_GPCR_hOpiate_D1: NovaScreen (NVS) G Protein-Coupled Receptor Assay for human Opioid Receptor Delta 1 (Opiate D1) (AID 2283280)
# Sequence of human Opioid Receptor Delta 1 (Opiate D1), OPRD1 (gene 4985) (P41143 whole entry, looked up): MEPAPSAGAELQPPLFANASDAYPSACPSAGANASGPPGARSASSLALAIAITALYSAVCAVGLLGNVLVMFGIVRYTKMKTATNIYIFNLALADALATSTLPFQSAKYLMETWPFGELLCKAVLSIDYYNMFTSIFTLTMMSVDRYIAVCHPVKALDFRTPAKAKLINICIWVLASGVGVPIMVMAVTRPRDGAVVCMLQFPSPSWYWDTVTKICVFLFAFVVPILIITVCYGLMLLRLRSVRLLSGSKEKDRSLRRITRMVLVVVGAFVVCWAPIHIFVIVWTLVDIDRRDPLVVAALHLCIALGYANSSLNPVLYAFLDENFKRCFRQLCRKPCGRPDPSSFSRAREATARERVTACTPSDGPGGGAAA
# Outline: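 Membrane preparations from CHO cells bearing the human receptor were incubated 1 h with test chemical, and bound radioligand was counted after filtration. Actives from 25 uM duplicate screening were retested in concentration-response.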
# [10] = target: human Dopamine Receptor D4.4 (DRD4.4), DRD4 (gene 1815) (UniProt P21917); test: NVS_GPCR_hDRD4.4: NovaScreen (NVS) G Protein-Coupled Receptor Assay for human Dopamine Receptor D4.4 (DRD4.4) (AID 2283264)
# Sequence of human Dopamine Receptor D4.4 (DRD4.4), DRD4 (gene 1815) (P21917 whole entry, looked up): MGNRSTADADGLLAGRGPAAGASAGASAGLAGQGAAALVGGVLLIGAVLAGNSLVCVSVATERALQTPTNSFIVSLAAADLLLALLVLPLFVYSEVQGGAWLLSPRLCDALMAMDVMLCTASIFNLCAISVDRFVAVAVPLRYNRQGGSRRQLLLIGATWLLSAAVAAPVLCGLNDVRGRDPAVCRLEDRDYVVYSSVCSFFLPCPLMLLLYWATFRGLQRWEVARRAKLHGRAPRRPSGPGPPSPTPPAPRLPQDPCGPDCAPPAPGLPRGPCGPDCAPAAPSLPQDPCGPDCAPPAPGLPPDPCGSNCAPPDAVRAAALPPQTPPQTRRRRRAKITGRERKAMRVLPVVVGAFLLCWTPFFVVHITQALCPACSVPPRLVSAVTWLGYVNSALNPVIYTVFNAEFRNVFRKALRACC
# Outline: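 Filter-binding assay with a tritiated or iodinated ligand, cell-free receptor prepared from CHO, 1 hour. Loss of bound radioactivity versus DMSO; single 25 uM duplicate screen, then concentration-response for actives.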
# [11] = target: human Endothelin Receptor Type A (ETA), EDNRA (gene 1909) (UniProt P25101); test: NVS_GPCR_hETA: NovaScreen (NVS) G Protein-Coupled Receptor Assay for human Endothelin Receptor Type A (ETA) (AID 2283265)
# Sequence of human Endothelin Receptor Type A (ETA), EDNRA (gene 1909) (P25101 whole entry, looked up): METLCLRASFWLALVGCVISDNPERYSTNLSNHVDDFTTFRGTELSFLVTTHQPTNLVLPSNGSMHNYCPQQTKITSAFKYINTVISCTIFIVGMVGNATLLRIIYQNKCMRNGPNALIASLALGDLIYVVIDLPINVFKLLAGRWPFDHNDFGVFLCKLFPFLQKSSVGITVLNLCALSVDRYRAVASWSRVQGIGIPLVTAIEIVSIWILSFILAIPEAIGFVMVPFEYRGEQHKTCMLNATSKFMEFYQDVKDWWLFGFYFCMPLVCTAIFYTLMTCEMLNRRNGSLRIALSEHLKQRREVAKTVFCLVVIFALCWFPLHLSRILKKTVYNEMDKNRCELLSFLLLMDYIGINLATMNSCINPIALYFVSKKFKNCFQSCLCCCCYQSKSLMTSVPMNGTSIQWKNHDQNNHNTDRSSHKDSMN
# Outline: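 Binding of radioligand to membrane protein extracted from SH-SY5Y cells was read by filtration and scintillation after 3 h. Compounds were screened at 25 uM in duplicate, with hits followed up in singleton concentration series to 50 uM.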
# [12] = target: human Neurotensin Receptor (NTS), NTSR1 (gene 4923) (UniProt P30989); test: NVS_GPCR_hNTS: NovaScreen (NVS) G Protein-Coupled Receptor Assay for human Neurotensin Receptor (NTS) (AID 2283279)
# Sequence of human Neurotensin Receptor (NTS), NTSR1 (gene 4923) (P30989 whole entry, looked up): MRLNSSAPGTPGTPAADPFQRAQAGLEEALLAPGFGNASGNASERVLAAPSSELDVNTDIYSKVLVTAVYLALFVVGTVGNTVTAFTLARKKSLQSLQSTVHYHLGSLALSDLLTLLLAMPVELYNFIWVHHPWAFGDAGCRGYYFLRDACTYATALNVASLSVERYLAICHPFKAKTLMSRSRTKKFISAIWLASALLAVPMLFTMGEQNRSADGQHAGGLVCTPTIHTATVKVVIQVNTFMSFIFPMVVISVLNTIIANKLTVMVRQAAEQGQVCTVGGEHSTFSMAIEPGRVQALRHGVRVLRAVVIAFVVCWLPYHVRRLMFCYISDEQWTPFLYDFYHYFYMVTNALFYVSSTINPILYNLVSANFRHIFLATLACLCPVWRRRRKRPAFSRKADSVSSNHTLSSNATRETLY
# Outline: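 Compounds competed with a radiolabelled ligand for binding to CHO-derived human neurotensin receptor; bound signal counted after filtration, 1 h. Screened first at a single concentration of 25 uM in duplicate, then concentration series to 50 uM maximum for actives.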
# [13] = target: Muscarinic acetylcholine receptor M1 (Homo sapiens) (UniProt P11229); test: NVS_GPCR_hM1: NovaScreen (NVS) G Protein-Coupled Receptor Assay for human Muscarinic, M1 Receptor (AID 2283270)
# Outline: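 Actives from a duplicate 25 uM single-point screen were retested in concentration series. Binding measured as displacement of a radioligand from CHO-derived receptor preparation, 1 h incubation, filtration and scintillation counting, analysed as signal loss against DMSO.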
# [14] = target: Muscarinic acetylcholine receptor M2 (Homo sapiens) (UniProt P08172); test: NVS_GPCR_hM2: NovaScreen (NVS) G Protein-Coupled Receptor Assay for human Muscarinic, M2 Receptor (AID 2283273)
# Sequence of Muscarinic acetylcholine receptor M2 (Homo sapiens) (P08172 whole entry, looked up): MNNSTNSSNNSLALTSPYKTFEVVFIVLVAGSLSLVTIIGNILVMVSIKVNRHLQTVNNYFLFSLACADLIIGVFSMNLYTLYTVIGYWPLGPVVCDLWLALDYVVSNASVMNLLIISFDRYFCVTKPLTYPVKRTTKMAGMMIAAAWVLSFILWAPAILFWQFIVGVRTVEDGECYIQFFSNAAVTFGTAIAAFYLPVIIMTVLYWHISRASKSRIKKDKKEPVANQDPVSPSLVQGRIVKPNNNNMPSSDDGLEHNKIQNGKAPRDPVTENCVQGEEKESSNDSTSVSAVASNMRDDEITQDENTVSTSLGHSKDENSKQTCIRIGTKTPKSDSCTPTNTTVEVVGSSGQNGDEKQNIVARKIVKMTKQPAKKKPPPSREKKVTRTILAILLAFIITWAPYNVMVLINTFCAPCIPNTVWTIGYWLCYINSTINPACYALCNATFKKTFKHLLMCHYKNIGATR
# Outline: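 Radioligand competition binding, cell-free, receptor from CHO; 1 h incubation; scintillation detection. Primary testing at 25 uM in duplicate.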
smiles,measurement,setting,value
O=C(CCCN1CCC(O)(c2ccc(Cl)cc2)CC1)c1ccc(F)cc1,outcome,[1],inactive
same,outcome,[2],inactive
CC=O,outcome,[3],inactive
CCCCCCCC(OC)OC,AC50,[3],74.8 nM (active)
CN(Cc1cnc2nc(N)nc(N)c2n1)c1ccc(C(=O)N[C@@H](CCC(=O)O)C(=O)O)cc1,AC50,[4],9.68 µM (active)
same,outcome,[5],inactive
same,outcome,[1],inactive
same,AC50,[6],22 µM (active)
same,outcome,[7],inactive
same,outcome,[8],inactive
same,AC50,[2],2.6 µM (active)
same,AC50,[9],25 µM (active)
CCC(=O)O,outcome,[3],inactive
C[C@]12CC[C@@H]3c4ccc(O)cc4CC[C@H]3[C@@H]1C[C@@H](O)[C@@H]2O,outcome,[3],inactive
Cc1[nH]nc2c1N=C(c1ccccc1Cl)c1cc([N+](=O)[O-])ccc1N2,outcome,[5],inactive
CCCCc1oc2ccccc2c1C(=O)c1cc(I)c(OCCN(CC)CC)c(I)c1,AC50,[10],18.9 µM (active)
same,AC50,[11],590 nM (active)
same,AC50,[7],4.41 µM (active)
same,AC50,[8],4.86 µM (active)
same,AC50,[2],11.4 µM (active)
same,AC50,[12],7.41 µM (active)
Clc1ccc(Nc2nnc(Cc3ccncc3)c3ccccc23)cc1,AC50,[2],3.61 µM (active)
same,AC50,[3],417 nM (active)
NC(=NCCCCCCN=C(N)/N=C(\N)Nc1ccc(Cl)cc1)/N=C(\N)Nc1ccc(Cl)cc1,AC50,[13],3.15 µM (active)
same,AC50,[2],2.18 µM (active)
CC[N+](CC)(CC)Cc1ccccc1,AC50,[14],21.5 µM (active)
OCC(CO)(CBr)CBr,outcome,[3],inactive
CC(O)COc1ccccc1 (stereo not given),outcome,[3],inactive
CCCCCCCCCCCCCCCCCC[N+](C)(C)Cc1ccccc1,AC50,[14],0.314 µM (active)
same,AC50,[2],2.55 µM (active)
